In PubChem BioAssay (NCATS):
Several values for one entry are separate records, joined by “and”; a condition that tells them apart may be missing. Equal entries are not always repeated. Records with an inconclusive call do not appear. Activity calls are given as the source filed them. Calls come from the whole dose curve; as a rule, active = well fitted cell-killing curve with a large enough effect; inconclusive = small, poorly fitted or top-dose-only effect, or effect the other way; inactive = no such curve, though single readings can be large or run the other way.

assay: Viability qHTS for spleen associated tyrosine kinase inhibitor (SYKi) drug resistant MV4-11 cells (AID 1963824); conditions: SYKi-resistant MV4-11 viability, CellTiter-Glo, 72 h; series mostly up to 45 µM; viability, % of control: at the top concentration; note: nearly all actives have a fitted effect of over 35% in size
Description: Department of Medicine, Hematology/Oncology
University Hospital Frankfurt, Germany.
Trials have shown promising clinical activity of the selective SYK inhibitor entospletinib in patients with high expressing HOXA9/MEIS1 acute leukemias. As the development of resistance mechanisms is a common problem in the use of targeted drugs, we performed a chemical library screen to identify drug sensitivities in SYK inhibitor resistant AML cells. […] Glucocorticoids are potent immunosuppressants which work in part by inhibiting the transcription of cytokine genes.
Described herein is a viability screen to look for activity in the SYK inhibitor drug resistant cell line against four NCATS compound libraries (MIPE 5.0, NPC, NPACT, and Kinase) totaling 11372 compounds. Active hits were reacquired for confirmation and further secondary assay testing.
SEQUENCE No. (e.g., 1, 2, 3, etc.); […] (e.g., Cells, Incubation, Reagent, etc.); VALUE; DESCRIPTION.
1; Media; 2uL; white, solid-bottom Corning assay plate.
2; Compounds; 23nL; Echo acoustic dispenser.
3; Cell; 5uL; 500 cells per well.
4: Incubation; 72hr; 37 C, 5% CO2, 95% humidity.
5; Reagent; 3uL; CellTiter-Glo reagent (Promega).
6; Incubation; 10min; room temperature.
7; Detection; Luminescence; ViewLux plate reader (PerkinElmer).
NOTES (numbers refer to Sequence numbers above
1. Quantitative high-throughput screening (qHTS) of small molecule compounds was conducted on drug resistant SYKi MV4-11 cell line.
2. Twenty-three nanoliter of small molecule compounds were added to each assay plates using the Echo acoustic dispenser (Beckman Coulter).
3. Cells were seeded into the assay plates at a final density of 500 cells in 5uL of media per well using the Multidrop Combi dispenser.
4. Plates were covered with stainless steel gasketed lids and incubated for 72 hours at standard cell culture conditions.
5. Viability was assessed by adding 3uL of CellTiter-Glo detection reagent (Promega).
6. Plates were covered with gasket lids and incubated for 10 minutes at room temperature.
7. Luminescence was measured on a ViewLux plate reader (PerkinElmer).
Potency is the fitted concentration of half-maximal effect.

Compound | viability, % of control | Potency
COc1ccccc1N1CCNCC1 | 94% (inactive) | 
C[N+](C)(C)CCOC(=O)C(O)(c1ccccc1)c1ccccc1 | 85.7% (inactive) | 
CC(CC(C(N)=O)(c1ccccc1)c1ccccc1)N(C)C (stereo not given) | 90% (inactive) | 
CN1C(=O)CCS(=O)(=O)C1c1ccc(Cl)cc1 (stereo not given) |  | inactive
ClC1=C(Cl)[C@]2(Cl)[C@@H]3[C@@H]4C[C@@H]([C@H]5O[C@@H]45)[C@@H]3[C@@]1(Cl)C2(Cl)Cl |  | 30.6 µM (active)
C[C@@H]1O[C@@H](O[C@H]2CC[C@@]3(C)C(CC[C@@H]4C3CC[C@]3(C)[C@@H](C5=CC(=O)OC5)CC[C@]43O)C2)[C@H](O)[C@H](O)[C@H]1O (stereo not given in full) |  | 0.2 µM (active)
COc1cc(C)[nH]c(=O)c1CNC(=O)c1c(C)n([C@H](C)C2CCOCC2)c2ccccc12 | 63% (inactive) | 
C[N+]1(C)[C@@H]2CC[C@H]1CC(OC(=O)C(CO)c1ccccc1)C2 (stereo not given in full) | 75.7% (inactive) | 
CN=C(NS(=O)(=O)c1ccc(Cl)cc1)N1C[C@H](c2ccccc2)C(c2ccc(Cl)cc2)=N1 |  | 20.6 µM (active)
CCOc1ccccc1-n1c(C(C)N2CCN(C(=O)COc3ccc(Cl)cc3)CC2)nc2ccccc2c1=O (stereo not given) |  | 1.46 µM (active) and 1.32 µM (active)
Cn1ncnc1COc1nn2c(-c3c(F)cccc3F)nnc2cc1C1CCC1 | 87.4% (inactive) | 
CCCCOC(=O)c1ccnc2cc(C(OCCN3CCCCC3)c3ccccc3Cl)sc12 (stereo not given) |  | 20.6 µM (active)
COC(=O)CC1CC2(C(=O)c3c(O)cccc3C2(O)C(=O)OC)C(C)O1 (stereo not given) |  | 16.1 µM (active)
CCN1C[C@]2(OC(=O)c3ccccc3NC(C)=O)CC[C@H](OC)[C@@]34[C@@H]2C[C@@H]([C@@H]13)[C@@]1(O)C[C@H](OC)[C@H]2C[C@@H]4[C@]1(O)[C@H]2OC |  | 4.11 µM (active)
COC(=O)C(Cl)C(=O)OC | 98% (inactive) | 
CC(=O)c1c(O)c(C)c(O)c(Cc2c(O)c3c(c(C(=O)/C=C/c4ccccc4)c2O)OC(C)(C)C=C3)c1O |  | 25.9 µM (active)
CC(=O)OC[C@H]1O[C@@H]([S-])[C@H](OC(C)=O)[C@@H](OC(C)=O)[C@@H]1OC(C)=O.CC[PH+](CC)CC.[Au] |  | 0.235 µM (active)
C[C@]12COC(=O)C[C@@H]1CC[C@@H]1[C@@H]2CC[C@@]2(C)[C@H]1CC[C@]2(C)O | 70.4% (inactive) | 
Cn1c(COP(=O)(NCCBr)NCCBr)cnc1[N+](=O)[O-] |  | 5.9 µM (active)
C[C@H]1C(=O)O[C@H]2[C@H](O)[C@]34C5OC(=O)[C@]3(O[C@@H]3OC(=O)[C@H](O)C34[C@H](C(C)(C)C)[C@H]5O)C12O (stereo not given in full) | 104% [at 17.3 µM] (inactive) | 

Compound | viability, % of control | Potency
Sc1ccccc1Cl | 100% (inactive) | 
CC(C(=O)c1ccccc1)N(C)C (stereo not given) | 78.2% (inactive) | 
CN1CCN(c2ccc([N+](=O)[O-])c3no[n+]([O-])c23)CC1 |  | 8.33 µM (active)
C#C[C@]1(O)CC[C@H]2[C@@H]3CCC4=CC(=O)CCC4=C3C=C[C@@]21CC | 81.6% (inactive) | 
O=C(O)CCCc1ccc(N(CCCl)CCCl)cc1 | 85.7% (inactive) | 
COC(C)(C)CCCC(C)C/C=C/C(C)=C/C(=O)OC(C)C (stereo not given) | 95.3% (inactive) | 
CC[C@H](O)C(C[C@H](C)N(C)C)(c1ccccc1)c1ccccc1 | 101% [at 91.9 µM] (inactive) | 
CCCC[N+]1(C)[C@H]2CC(OC(=O)[C@H](CO)c3ccccc3)C[C@H]1[C@H]1O[C@H]12 (stereo not given in full) | 93.3% (inactive) | 
C#CCN(C)[C@H](C)Cc1ccccc1 |  | inactive
COC1CC(=C(c2cccs2)c2cccs2)C[N+](C)(C)C1 (stereo not given) |  | 16.8 µM (active)
C[C@@H](C1CC[C@@]2(O)C3=CC(=O)[C@@H]4C[C@@H](O)[C@@H](O)C[C@]4(C)[C@H]3CC[C@]12C)[C@H](O)CCC(C)(C)O (stereo not given in full) | 80.4% (inactive) | 
O=C(O)c1ccc2[nH]cc(CCCCN3CC=C(c4ccccc4)CC3)c2c1 | 84.9% (inactive) | 
CO[C@H]1CCC(O[C@H]2C[C@H]([C@]3(C)CC[C@]4(C[C@H](O)[C@@H](C)[C@@H]([C@@H](C)/C=C(\C)C(=O)[C@H](C)C[C@H](C)C(=O)O)O4)O3)O[C@]3(O[C@@H]([C@H]4O[C@@](O)(CO)[C@H](C)C[C@@H]4C)C[C@@H]3C)[C@@H]2C)O[C@@H]1C (stereo not given in full) |  | 0.209 µM (active)
Fc1cc(F)c2c(c1)C1C=CCC1C(c1cccnc1)N2 (stereo not given) |  | 2.91 µM (active)
CCC1NC(=O)C2C(Cl)C(Cl)CN2C(=O)C(C(C)O)NC(=O)CC(c2ccccc2)NC(=O)C(CO)NC1=O (stereo not given) | 96.4% [at 17.3 µM] (inactive) | 
O=C1c2ccccc2C(=O)c2ccccc21 | 92.2% [at 17.3 µM] (inactive) | 
CCCCCC[C@H]1C(=O)O[C@H](C)[C@H](NC(=O)c2cccc(NC=O)c2O)C(=O)O[C@@H](C)[C@@H]1OC(=O)CC(C)C |  | 0.105 µM (active)
C[C@@H]1C[C@@H]([C@H](O)CC2CC(=O)NC(=O)C2)C(=O)[C@@H](C)C1 |  | 841 nM (active) and 590 nM (active)
C=C1[C@@H](C)[C@H]2[C@H](Cc3ccccc3)NC(=O)[C@]23[C@H](OC(C)=O)/C=C/[C@](C)(O)C(=O)[C@@H](C)C/C=C/[C@H]3[C@@H]1O |  | 0.731 µM (active)
Clc1ccc([C@]23CNC[C@H]2C3)cc1Cl | 67% (inactive) | 
